Bioassay records as filed in PubChem.
The list is not random: actives were taken first. Their share in the collection is about 19%.
IL1B secr inh: qHTS for Inhibitors of Inflammasome Signaling: IL-1-beta AlphaLISA Primary Screen. THP-1 LPS/ATP IL-1B secretion, AlphaLISA, 16 h; hits give low values. activity change, % at 57.5 µM. 360,000 tested, 4.7% active. AID 743279, 2014; in the data active = activity change below about -50%; inconclusive = mostly about -30% to -49%
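Secreted IL-1B measured by AlphaLISA bead assay after 16 h compound exposure of THP-1 cells; compounds (final up to 57.5 uM) added 1 h before LPS (250 ng/mL) and ATP (1.25 mM) stimulation; lower signal means less secretion.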
Chronic BCR inh: qHTS Assay to Find Inhibitors of Chronic Active B-Cell Receptor Signaling. ABC-DLBCL IkBa-CBG/CBR reporter, luminescence ratio, 4 h. Potency, µM (highest dose often 46.1 µM), most hits filed as inhibitors. 340,000 tested, 0.05% active; active = well fitted inhibition curve with a large enough effect in the signal ratio, with a control signal flat, not every such curve was filed as active; inconclusive = small, poorly fitted or top-dose-only effect, or effect the other way, or a change in a side signal; the % refers to the signal ratio
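Doxycycline induced both beetle luciferases in TMD8 lymphoma cells; IKK-driven degradation limits the IkappaBalpha-fused green signal, while red luminescence normalises for cell number and nonspecific effects. Compounds tested up to 46 uM, 4 hrs.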
DT40 TDP1 no CPT: qHTS for Inhibitors of human tyrosyl-DNA phosphodiesterase 1 (TDP1): qHTS in cells in absence of CPT | DT40 Tdp1-/- hTDP1 cells, no CPT, ATP luminescence, 48 h | Potency, µM (doses to about 46.2 µM), usual class: inhibitors | 420,000 tested, 15% active; note: nearly all actives have a fitted effect of over 55% in size
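Camptothecin absent (DMSO only). Human TDP1-complemented DT40 knockout cells, 400 cells/well, 37 °C for minimum 48 hr; ATP measured via CellTiter-Glo, 30 min dark incubation, luminescence.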
SW480 rerep: A quantitative high throughput screen for small molecules that induce DNA re-replication in SW480 colon adenocarcinoma cells; 340,000 tested, 1.8% active; SW480 DNA re-replication, Hoechst DNA content imaging, 48 h; Potency, µM (titrated, usually from 46.1 µM), usual class: activators; note: nearly all actives have a fitted effect of over 55% in size
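DNA re-replication was detected as more nuclei of elevated Hoechst intensity after 48 hr exposure to compound (23 nL pinned per well of 250 cells).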
MCF10A rerep: A quantitative high throughput screen for small molecules that induce DNA re-replication in MCF 10a normal breast cells. 350,000 tested, 2.9% active. MCF 10A DNA re-replication, Hoechst nuclear intensity, 48 h. Potency, µM (series often up to 46.1 µM), actives largely listed as activators; note: nearly all actives have a fitted effect of over 50% in size
TDP1 cell CPT: qHTS for Inhibitors of human tyrosyl-DNA phosphodiesterase 1 (TDP1): qHTS in cells in presence of CPT; chicken DT40 Tdp1-/-;hTDP1 cells + 20 nM CPT, ATP luminescence, 48 h; Potency, µM (series often up to 46.2 µM), hits mostly inhibitors; 420,000 tested, 12% active; AID 686979, 2013; note: nearly all actives have a fitted effect of over 55% in size
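Chicken DT40 Tdp1-/- cells complemented with human TDP1, 400 cells/well, exposed to compounds plus 20 nM camptothecin for at least 48 h at 37 C; viability read as ATP content by CellTiter-Glo luminescence.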
Hits are given with their value; . = inactive; ? = inconclusive; / = not tested or not shown; [ ] = dose if it differs, or a comment. Unless noted, calls come from the whole dose curve; as a rule, active = well fitted curve in the direction sought with a large enough effect; inconclusive = small, poorly fitted or top-dose-only effect, or another doubt; inactive = no such curve, though single readings can be large; an effect the other way counts as inactive or inconclusive.

SMILES	IL1B secr inh	Chronic BCR inh	DT40 TDP1 no CPT	SW480 rerep	MCF10A rerep	TDP1 cell CPT
COc1ccc(OCC(=O)OCc2cc(=O)n3nc(C4CC4)sc3n2)cc1	/	/	.	/	/	.
CC(C)[C@H](NC(=O)OC(C)(C)C)C(=O)N/N=C/c1cccc2nccnc12	.	.	?	.	.	.
Cc1cc(C)c(C#N)c(OCC2CCCO2)n1 (configuration not stated)	.	/	.	/	/	.
CCN(CC)C(=O)C1CCN(Cc2cn(C)nc2-c2ccc(Oc3ccccc3)cc2)CC1	.	?	21µM	.	.	?
CSc1nc(N(C)NC(=O)c2ccccc2)c2ccccc2n1	.	?	0.52µM	?	1.6µM	0.58µM
O=C(Nc1ccc(F)cc1)C1C2CCC3C(CCC21)C3(Cl)Cl (configuration not stated)	/	.	18µM	.	.	?
O=C1Nc2ccc(Cl)cc2C(C#CC2CC2)(C(F)(F)F)O1 (configuration not stated)	.	.	?	.	?	?
O=C(/C=C/c1cccc(Br)c1)N1CCN(c2ccccn2)CC1	.	.	.	.	.	.
Cc1sc(NC(=O)Cn2cnnn2)nc1-c1ccc(Cl)cc1	.	?	?	.	.	?
Cc1ccc([N+](=O)[O-])cc1S(=O)(=O)N1CCN(C)CC1	.	.	.	.	.	.
CC(=O)/C(=N/Nc1cccc(C)c1)N1CCOCC1	.	.	?	.	?	6.5µM
O=C(Nc1ccc(S(=O)(=O)N2CCCCC2)cc1)c1ccccc1Cl	?	.	26µM	.	.	?
COc1ccc(-c2nc(CS(=O)(=O)CC(=O)NCCc3cc(OC)ccc3OC)c(C)o2)cc1	.	.	23µM	.	.	?
O=c1[nH]c(=S)[nH]c2c1[C@H](CCc1cccc(Cl)c1)O[C@H](C1CC1)C2	.	/	.	/	/	.
COc1ccc(NC(=O)C2CC23CCN(Cc2cccc4ncccc24)CC3)cc1Cl (configuration not stated)	/	/	?	/	/	.
Cc1ccc(S(=O)(=O)n2nc(-c3ccco3)nc2NCc2ccc(N(C)C)cc2)cc1	/	/	23µM	/	/	?
COc1ccccc1CNC(=O)CCC1N=C2c3ccccc3N=C(SCc3ccccc3Cl)N2C1=O (configuration not stated)	/	.	?	/	/	?
CCCCSCCCNC(=O)c1cn(CC)c2ccc(S(=O)(=O)N(C)C3CCCCC3)cc2c1=O	/	/	16µM	/	/	?
CCn1cnc2cc(NCc3ccncc3)ccc21	.	?	.	.	15µM	.
Cc1ccc2cc(CN(c3ccccc3)S(=O)(=O)c3ccccc3)c(=O)[nH]c2c1	.	?	?	.	.	.
C(=Nc1ccc(/C=C/c2ccnc3ccccc23)cc1)c1ccc2c(c1)OCO2	/	/	18µM	/	/	?
Oc1ccccc1C=NCCN1CCN(CCN=Cc2ccccc2O)C1c1ccccc1O (configuration not stated)	.	/	?	?	.	?
O=S(=O)(c1ccc(Cl)cc1)N1CCc2ccccc21	.	.	15µM	.	.	?
CCN(CC)C(=O)Cn1c(=O)n(CCCCCC(=O)NCc2ccc3c(c2)OCO3)c(=O)c2sccc21	/	/	.	/	/	?
CN(C)CC/C=C1\c2ccccc2Sc2cc(F)c(Cl)cc21	-93	/	16µM	?	.	16µM
CC1Cc2ccccc2N1C(=O)CN1CCc2ccccc2C1 (configuration not stated)	.	.	25.9µM	.[9.22 µM]	?	?
COc1ccc(C(=O)N2CCN(c3ncccn3)CC2)cc1	.	.	.	.	.	.
CC(NC(=O)C1CCOCC1)c1nnc2n1CCN(Cc1ccc3cccnc3c1)CC2 (configuration not stated)	/	/	.	/	/	.
O=S(=O)(Nc1nc2ccccc2nc1Cl)c1ccc2ccccc2c1	.	?	?	.	23µM	?
